Results filed as inconclusive are left out. The source made the active and inactive calls. The call rests on the fitted dose curve; in most records, active means well fitted curve in the direction sought with a large enough effect; inconclusive means small, poorly fitted or top-dose-only effect, or another doubt; inactive means no such curve, though single readings can be large; an effect the other way counts as inactive or inconclusive.
Tested on: not listed separately
Assay: Primary qHTS for inhibitors of nuclear receptor binding SET domain protein 2 (NSD2) in an RCH-ACV wild type WT cells (2C) (AID 1645877); further: nearly all actives have a fitted effect of over 70% in size; further: potency means the concentration at half of the fitted maximal effect; on activity change, negative = cell killing: on the % scale 0 is the no-effect control and ±100 the full control effect
Conditions: RCH-ACV (leukaemia line) NSD2 WT (2C) viability, CellTiter-Glo, 72 h; series mostly up to 44.9 µM; activity change, negative = cell killing: at the top concentration

| Compound | activity change, negative = cell killing | outcome | Potency |
| --- | --- | --- | --- |
| C=CC[N+]1([C@H]2C[C@H]3[C@@H]4CC[C@H]5C[C@H](O)[C@@H](N6CCOCC6)C[C@]5(C)[C@H]4CC[C@]3(C)[C@H]2OC(C)=O)CCCC1 | 0.222% (inactive) | – | – |
| COc1ccc([C@@H]2CC(=O)c3c(O)cc(O[C@@H]4O[C@H](CO[C@@H]5O[C@@H](C)[C@H](O)[C@@H](O)[C@H]5O)[C@@H](O)[C@H](O)[C@H]4O)cc3O2)cc1O | – | inactive | – |
| CC(=O)Nc1ccc(NC(=S)NC(=O)c2ccc(C(C)(C)C)cc2)cc1 | – | – | 3.25 µM (active) |
| N[C@@H](Cc1cc(I)c(Oc2ccc(O)c(I)c2)c(I)c1)C(=O)O | -22.7% (inactive) | – | – |
| CCC[C@@H]1C[C@@H](C(=O)N[C@@H]([C@H]2O[C@H](SC)[C@H](O)[C@@H](O)[C@H]2O)[C@H](C)Cl)N(C)C1 | -6.41% (inactive) | – | – |
| CC[C@H](CC[C@@H](C)[C@H]1CC[C@H]2[C@@H]3CC=C4C[C@@H](O)CC[C@]4(C)[C@H]3CC[C@]12C)C(C)C | -19.2% (inactive) | – | – |

Molecular target: Rap guanine nucleotide exchange factor 3 (Homo sapiens) (UniProt O95398)
Sequence (O95398 whole entry, looked up): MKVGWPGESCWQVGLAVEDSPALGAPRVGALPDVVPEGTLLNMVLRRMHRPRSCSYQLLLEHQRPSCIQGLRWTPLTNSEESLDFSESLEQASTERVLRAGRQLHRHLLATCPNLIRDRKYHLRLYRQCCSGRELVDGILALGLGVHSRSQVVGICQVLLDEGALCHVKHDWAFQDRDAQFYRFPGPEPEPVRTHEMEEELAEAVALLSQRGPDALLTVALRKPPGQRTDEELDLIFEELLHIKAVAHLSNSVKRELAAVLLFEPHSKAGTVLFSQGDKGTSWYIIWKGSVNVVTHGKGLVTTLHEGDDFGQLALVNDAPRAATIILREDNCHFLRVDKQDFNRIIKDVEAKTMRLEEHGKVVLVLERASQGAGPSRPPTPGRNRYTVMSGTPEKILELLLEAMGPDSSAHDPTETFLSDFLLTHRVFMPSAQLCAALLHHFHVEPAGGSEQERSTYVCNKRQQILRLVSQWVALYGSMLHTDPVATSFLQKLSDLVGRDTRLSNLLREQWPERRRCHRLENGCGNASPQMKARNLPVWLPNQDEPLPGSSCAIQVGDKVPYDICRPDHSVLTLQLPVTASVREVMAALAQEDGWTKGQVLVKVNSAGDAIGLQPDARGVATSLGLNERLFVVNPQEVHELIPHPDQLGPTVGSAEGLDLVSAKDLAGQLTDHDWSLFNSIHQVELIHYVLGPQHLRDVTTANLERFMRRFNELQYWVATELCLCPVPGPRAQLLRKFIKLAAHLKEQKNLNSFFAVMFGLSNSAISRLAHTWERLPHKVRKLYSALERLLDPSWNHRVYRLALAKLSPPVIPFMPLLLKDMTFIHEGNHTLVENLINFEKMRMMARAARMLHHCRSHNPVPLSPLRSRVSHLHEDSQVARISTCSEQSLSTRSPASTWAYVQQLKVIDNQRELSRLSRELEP
Assay: Confirmatory qHTS for antagonist of cAMP-regulated guanine nucleotide exchange factor 3 (EPAC1) (AID 1645880);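 further: plate controls were DMSO only for no effect and full effect of the ATA control for full effect; nearly all actives have a fitted effect of over 55% in size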
Conditions: EPAC1 Rap1B-BODIPY-GDP exchange, fluorescence; series mostly up to 115 µM; activity, negative = inhibition: at the top concentration
How it was run: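 Nucleotide exchange uses 100 nM EPAC1, 250 nM RAP1B-BODIPY-GDP and 50 uM GDP, with compounds in a concentration-titration series. After 5 min at room temperature, fluorescence (480 nm ex/540 nm em) is read every 5 min for 30 min. Data are normalized to control ATA and DMSO.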

| Compound | activity, negative = inhibition |
| --- | --- |
| CCOC(=O)Oc1c(OC)cc(C(=O)O[C@@H]2C[C@@H]3CN4CCc5c([nH]c6cc(OC)ccc56)[C@H]4C[C@@H]3[C@H](C(=O)OC)[C@H]2OC)cc1OC | -7.67% [at 38.4 µM] (inactive) |
| CC(C)[C@@H](C)/C=C/[C@@H](C)[C@H]1CC[C@H]2/C(=C/C=C3\C[C@@H](O)CC[C@@H]3C)CCC[C@]12C | -15.5% (inactive) |
| COc1ccc(/C=C/C(=O)O)cc1 | 4.04% (inactive) |
| NC(=O)Oc1ccc(Cc2ccccc2)cc1 | 2.26% (inactive) |
| COc1ccc2c(c1)N(C[C@H](C)CN(C)C)c1ccccc1S2 | -9.6% [at 62.4 µM] (inactive) |
| CC1CC(OC(=O)C(O)c2ccccc2)CC(C)(C)C1 (stereo unspecified) | -2.92% (inactive) |
| O=C(NNCS(=O)(=O)O)c1ccncc1 | 3.95% (inactive) |
| CSc1nc2cc(Oc3cccc(Cl)c3Cl)c(Cl)cc2[nH]1 | -15.6% (inactive) |
| COc1cc(NCCCC(C)N)c2ncccc2c1 (stereo unspecified) | -17.8% (inactive) |

Molecular target: Rap guanine nucleotide exchange factor 3 (Homo sapiens) (UniProt O95398)
Assay: Confirmatory qHTS for agonist of cAMP-regulated guanine nucleotide exchange factor 3 (EPAC1) (AID 1645881);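 further: EPAC1 catalysed release of BODIPY-GDP from Rap1B seen as fluorescence loss; 100% = effect of cAMP agonist control; nearly all actives have a fitted effect of over 75% in size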
Conditions: EPAC1 Rap1B BODIPY-GDP exchange fluorescence, 100% = cAMP control response; series mostly up to 154 µM; activation: at the top concentration

| Compound | activation |
| --- | --- |
| CCOC(=O)Oc1c(OC)cc(C(=O)O[C@@H]2C[C@@H]3CN4CCc5c([nH]c6cc(OC)ccc56)[C@H]4C[C@@H]3[C@H](C(=O)OC)[C@H]2OC)cc1OC | 2.55% [at 51.3 µM] (inactive) |
| CC(C)[C@@H](C)/C=C/[C@@H](C)[C@H]1CC[C@H]2/C(=C/C=C3\C[C@@H](O)CC[C@@H]3C)CCC[C@]12C | 0.0854% (inactive) |
| COc1ccc(/C=C/C(=O)O)cc1 | 7.61% (inactive) |
| C=CC(C)(O)CC/C=C(\C)CCC=C(C)C (stereo unspecified) | -20.1% (inactive) |
| C=CC[C@@H]1/C=C(\C)C[C@H](C)C[C@H](OC)[C@H]2O[C@@](O)(C(=O)C(=O)N3CCCC[C@H]3C(=O)O[C@H](/C(C)=C/[C@@H]3CC[C@@H](O)[C@H](OC)C3)[C@H](C)[C@@H](O)CC1=O)[C@H](C)C[C@@H]2OC | -33.3% (inactive) |
| NC(=O)Oc1ccc(Cc2ccccc2)cc1 | 6.65% (inactive) |
| COc1ccc2c(c1)N(C[C@H](C)CN(C)C)c1ccccc1S2 | 10.8% [at 83.5 µM] (inactive) |
| CC1CC(OC(=O)C(O)c2ccccc2)CC(C)(C)C1 (stereo unspecified) | 10.5% (inactive) |
| O=C(NNCS(=O)(=O)O)c1ccncc1 | 7.34% (inactive) |
| CSc1nc2cc(Oc3cccc(Cl)c3Cl)c(Cl)cc2[nH]1 | 0.0832% (inactive) |
| COc1cc(NCCCC(C)N)c2ncccc2c1 (stereo unspecified) | 9.22% (inactive) |

— PubChem BioAssay (NCATS)
